# Tested on: T1, YES
# T1 construct: gene YES1
# Conditions: concentration: 1 μM,replicates: in singlicate; n = 1
# 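Further: KINOMEscan kinase panel screen.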
row,SMILES,%Inh [%]
1,CN1CCN(CCNc2nc3cc(Oc4ccc(NC(=O)Nc5cc(C(F)(F)F)ccc5F)cc4)ccc3[nH]2)CC1.Cl.Cl [GW768504],0
2,CN(c1ccccc1CNc1nc(Nc2ccc3c(c2)CC(=O)N3)ncc1C(F)(F)F)S(C)(=O)=O,29
3,C[C@@H](Oc1cc(-n2cnc3ccc(-c4ccncc4)cc32)sc1C(N)=O)c1ccccc1Cl [GSK483724],16
4,CC(=O)c1c(-c2ccncc2)[nH]c(-c2ccncc2)c1C [GW493036],17
5,N#Cc1cccc(C(=O)NC2CCN(c3ccnc(Nc4ccc(F)cc4)n3)C2)c1 (centres unmarked) [GSK1379708],0
6,CS(=O)(=O)c1cccc(CNc2nc(Nc3ccc4c(c3)[C@@H]3C[C@@H]4CNC3=O)ncc2C(F)(F)F)c1,0
7,CCN1CCN(CCCC(=O)Nc2n[nH]c3nc(-c4ccc(O)cc4)c(Br)cc23)CC1 [SB-731579],0
8,Cc1ccc(Nc2ccnc(Nc3ccc4c(c3)CS(=O)(=O)C4)n2)cc1O.Cl [GW579362],81
9,C[C@@H](Oc1cc(-n2cnc3cc(-c4cnn(C)c4)ccc32)sc1C(N)=O)c1ccccc1Cl [GSK580432],73
10,O=C1NCCc2[nH]c(-c3ccncc3)cc21,0
11,c1ccc(Oc2ccc(Nc3ccnc4ccc(-c5ccccn5)cc34)cc2)cc1 [GW407034],55
12,NC(=O)Nc1sc(-c2ccc(F)cc2)cc1C(N)=O [GW789449],0
13,COc1cccc(CNC(=O)NC2CCN(c3ccnc(Nc4cc(OC)c(OC)c(OC)c4)n3)C2)c1 (centres unmarked) [GSK1379765],7
14,COC(=O)c1cccc(NC(=O)NC2CCN(c3ccnc(Nc4cc(OC)c(OC)c(OC)c4)n3)C2)c1 (centres unmarked) [GSK1379767],0
15,CC(=O)Nc1nc2cnc(Nc3cc(NC(=O)c4cccc(CC(C)(C)C#N)c4)ccc3C)nc2s1,17
16,C[C@@H]1CNc2c(sc3ccc4nc(-c5ccncc5)ccc4c23)C(=O)N1,0
17,Cl.Nc1n[nH]c2cc(-c3ccccn3)ccc12 [GSK2189892],7
18,COc1cc2c(Nc3ccc(NC(=O)c4ccccc4)cc3)ncnc2cc1OCCCN1CCOCC1 [GSK301329],46
19,Cc1ccc2c(-c3ccnc(Nc4ccc(C(F)(F)F)cc4)n3)cnn2n1 [GW819776],0

row,SMILES,%Inh [%]
1,CC(C)S(=O)(=O)N1CCN(Cc2ccc3c(c2)nc(NC(=O)c2ccsc2)n3C[C@H](O)c2ccccc2)CC1 [GW635815],86
2,NC(=O)c1ccc(-c2cc3ncnc(SCC(=O)O)c3s2)cc1,0
3,CCn1c(-c2nonc2N)nc2cncc(Br)c21 [SB-738004],0
4,O=C(NCC1CC1)c1ccc(-c2cc(C(=O)NC3CC3)ccc2F)cc1 [GW810445],0
5,COc1cc2ncn(-c3cc(OCC4CCCCC4)c(C(N)=O)s3)c2cc1OC [GSK204559],4
6,COc1cccc(OC)c1C(=O)Nc1cccc(-c2nn3ccccc3c2-c2ccnc(Nc3cccc(F)c3)n2)c1 [GSK361065],36
7,COC(=O)Nc1nc2cc(Oc3ccc(NC(=O)Nc4cc(C(F)(F)F)ccc4Cl)cc3)ccc2[nH]1.Cl [GW697465],29
8,Cl.Cl.NC[C@H](CC1CCCCC1)NC(=O)c1ccc(-c2ccnc3[nH]ccc23)s1 [GSK1581428],5
9,CN1CCN(CCCNc2nccc(-c3c(-c4ccc(F)cc4)nn4cc(C(N)=O)ccc34)n2)CC1 [GW622475],24
10,O=C(NOCC1CC1)c1cc(Br)c(F)c(F)c1Nc1ccc(I)cc1Cl,0
11,CC(=O)Nc1ccc(-c2cc3ncnc(SCC(=O)O)c3s2)cc1,0
12,OCCn1cc(-c2cnc3nnn(Cc4ccc5ncccc5c4)c3n2)cn1,0
13,CCCC(=O)Nc1n[nH]c2ncccc12 [SB-601436],0
14,CN(c1ccc2c(c1)nc(NCc1ccc(F)cc1)n2C)c1ccnc(Nc2ccc(CS(C)(=O)=O)cc2)n1.Cl [GW813244],7
15,Cl.c1ccc(Oc2ccc(Nc3ccnc4cc(-c5ccc(CN6CCNCC6)o5)ccc34)cc2)nc1 [GW567142],70
16,Cc1ccc(C(=O)Nc2ccc(Oc3ccc4nc(NC(=O)C5CC5)cn4c3)c(F)c2)c(=O)n1-c1ccccc1,71
17,CN(c1cccc(CNc2nc(Nc3ccc4c(c3)CC(=O)N4)ncc2C(F)(F)F)c1)S(C)(=O)=O,3
18,CCn1c(-c2nonc2N)nc2cncc(CNC3CCNCC3)c21.Cl [SB-747651],11

# Tested on: T2, YSK1
# T2 construct: gene STK25
# Conditions: concentration: 1 μM,replicates: in singlicate; n = 1
row,SMILES,%Inh [%]
1,CN1CCN(CCNc2nc3cc(Oc4ccc(NC(=O)Nc5cc(C(F)(F)F)ccc5F)cc4)ccc3[nH]2)CC1.Cl.Cl [GW768504],9
2,CN(c1ccccc1CNc1nc(Nc2ccc3c(c2)CC(=O)N3)ncc1C(F)(F)F)S(C)(=O)=O,11
3,C[C@@H](Oc1cc(-n2cnc3ccc(-c4ccncc4)cc32)sc1C(N)=O)c1ccccc1Cl [GSK483724],2
4,CC(=O)c1c(-c2ccncc2)[nH]c(-c2ccncc2)c1C [GW493036],0
5,N#Cc1cccc(C(=O)NC2CCN(c3ccnc(Nc4ccc(F)cc4)n3)C2)c1 (centres unmarked) [GSK1379708],0
6,CS(=O)(=O)c1cccc(CNc2nc(Nc3ccc4c(c3)[C@@H]3C[C@@H]4CNC3=O)ncc2C(F)(F)F)c1,0
7,CCN1CCN(CCCC(=O)Nc2n[nH]c3nc(-c4ccc(O)cc4)c(Br)cc23)CC1 [SB-731579],0
8,Cc1ccc(Nc2ccnc(Nc3ccc4c(c3)CS(=O)(=O)C4)n2)cc1O.Cl [GW579362],39
9,C[C@@H](Oc1cc(-n2cnc3cc(-c4cnn(C)c4)ccc32)sc1C(N)=O)c1ccccc1Cl [GSK580432],31
10,O=C1NCCc2[nH]c(-c3ccncc3)cc21,0
11,c1ccc(Oc2ccc(Nc3ccnc4ccc(-c5ccccn5)cc34)cc2)cc1 [GW407034],0
12,NC(=O)Nc1sc(-c2ccc(F)cc2)cc1C(N)=O [GW789449],0
13,COc1cccc(CNC(=O)NC2CCN(c3ccnc(Nc4cc(OC)c(OC)c(OC)c4)n3)C2)c1 (centres unmarked) [GSK1379765],0
14,COC(=O)c1cccc(NC(=O)NC2CCN(c3ccnc(Nc4cc(OC)c(OC)c(OC)c4)n3)C2)c1 (centres unmarked) [GSK1379767],16
15,CC(=O)Nc1nc2cnc(Nc3cc(NC(=O)c4cccc(CC(C)(C)C#N)c4)ccc3C)nc2s1,0
16,C[C@@H]1CNc2c(sc3ccc4nc(-c5ccncc5)ccc4c23)C(=O)N1,0
17,Cl.Nc1n[nH]c2cc(-c3ccccn3)ccc12 [GSK2189892],8
18,COc1cc2c(Nc3ccc(NC(=O)c4ccccc4)cc3)ncnc2cc1OCCCN1CCOCC1 [GSK301329],6
19,Cc1ccc2c(-c3ccnc(Nc4ccc(C(F)(F)F)cc4)n3)cnn2n1 [GW819776],0

row,SMILES,%Inh [%]
1,CC(C)S(=O)(=O)N1CCN(Cc2ccc3c(c2)nc(NC(=O)c2ccsc2)n3C[C@H](O)c2ccccc2)CC1 [GW635815],0
2,NC(=O)c1ccc(-c2cc3ncnc(SCC(=O)O)c3s2)cc1,0
3,CCn1c(-c2nonc2N)nc2cncc(Br)c21 [SB-738004],0
4,O=C(NCC1CC1)c1ccc(-c2cc(C(=O)NC3CC3)ccc2F)cc1 [GW810445],3
5,COc1cc2ncn(-c3cc(OCC4CCCCC4)c(C(N)=O)s3)c2cc1OC [GSK204559],24
6,COc1cccc(OC)c1C(=O)Nc1cccc(-c2nn3ccccc3c2-c2ccnc(Nc3cccc(F)c3)n2)c1 [GSK361065],1
7,COC(=O)Nc1nc2cc(Oc3ccc(NC(=O)Nc4cc(C(F)(F)F)ccc4Cl)cc3)ccc2[nH]1.Cl [GW697465],4
8,Cl.Cl.NC[C@H](CC1CCCCC1)NC(=O)c1ccc(-c2ccnc3[nH]ccc23)s1 [GSK1581428],0
9,CN1CCN(CCCNc2nccc(-c3c(-c4ccc(F)cc4)nn4cc(C(N)=O)ccc34)n2)CC1 [GW622475],22
10,O=C(NOCC1CC1)c1cc(Br)c(F)c(F)c1Nc1ccc(I)cc1Cl,0
11,CC(=O)Nc1ccc(-c2cc3ncnc(SCC(=O)O)c3s2)cc1,11
12,OCCn1cc(-c2cnc3nnn(Cc4ccc5ncccc5c4)c3n2)cn1,0
13,CCCC(=O)Nc1n[nH]c2ncccc12 [SB-601436],0
14,CN(c1ccc2c(c1)nc(NCc1ccc(F)cc1)n2C)c1ccnc(Nc2ccc(CS(C)(=O)=O)cc2)n1.Cl [GW813244],4
15,Cl.c1ccc(Oc2ccc(Nc3ccnc4cc(-c5ccc(CN6CCNCC6)o5)ccc34)cc2)nc1 [GW567142],22
16,Cc1ccc(C(=O)Nc2ccc(Oc3ccc4nc(NC(=O)C5CC5)cn4c3)c(F)c2)c(=O)n1-c1ccccc1,0
17,CN(c1cccc(CNc2nc(Nc3ccc4c(c3)CC(=O)N4)ncc2C(F)(F)F)c1)S(C)(=O)=O,0
18,CCn1c(-c2nonc2N)nc2cncc(CNC3CCNCC3)c21.Cl [SB-747651],0
